Sampled rows, rich in hits. Any-hit rate of the full collection: about 2.4%.
D2 PAM-1: D2 dopamine receptor (human) potentiation | HEK293 T-REx D2, calcium flux, EC20 dopamine potentiation | P14416 | 340,000 compounds, 0.34% hits | potentiation, % at 10 µM;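 active = potentiation over 3 SD above the plate norm, cut at about 30% in these data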; also: 0% is about no effect
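Calcium flux readout, no-wash dye, 1 read/s. Inducible HEK293 Trex D2 line, overnight 30 C. Compound alone 180 s (agonist flags), then EC20 dopamine, another 180 s to score potentiation.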
D2 ag-1: D2 dopamine receptor (human) agonism | AID 485358 | HEK293 T-REx D2 cells, calcium flux agonist mode | 340,000 compounds, 0.53% hits | activation, % at 2 µM;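 active = activation over 3 SD above normal in the single-dose calcium agonist read, cut at about 30% in these data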; also: 0% is about no effect
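Calcium-flux readout, 1 cycle/sec over 180 s following compound pin transfer, in inducible HEK293 Trex D2 cells (force-coupled); dopamine controls included. Positive calcium responses during this window marked compounds as potential agonists.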
D2 antag: antagonists of human D2 dopamine receptor. P14416. HEK293 TREx D2 cells, calcium flux, dopamine EC80. inhibition, % at 10 µM. 340,000 compounds, 2% hits. AID 485344; in the data active = inhibition above about 30%; inactive = below that, where a call was filed; also: 0% is about no effect
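Calcium mobilization kinetics were recorded at 1 s intervals in tetracycline-induced HEK293 T-REx D2 cells, first for 180 s after compound addition and then 180 s after EC80 dopamine.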
D2 PAM-2: human D2 receptor positive allosteric modulation | P14416 | DiscoveRx D2 beta-arrestin cells, luminescence, 90 min; 100% = 57 uM dopamine signal | potentiation, % (concentration not given with the values) | 360,000 compounds, 0.23% hits | AID 624464; in the data active = potentiation above about 50%; inconclusive = mostly about 30% to 49%
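PathHunter D2 cells, attached overnight at 37 deg C, received compound in DMSO plus dopamine at EC20 (50 nM final) for 90 min at 37 deg C. Beta-arrestin recruitment was read as luminescence after 1 h with detection reagent at ambient temperature.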
D2 ag-2: activates the human D2 dopamine receptor. 360,000 compounds, 0.084% hits. activation, % (test concentration not listed). P14416. AID 624465. DiscoveRx PathHunter D2 beta-arrestin, luminescence, 90 min; 100% = 57 uM dopamine signal; in the data active = activation above about 40%; inconclusive = between about 15% and that limit
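Agonist mode: compounds alone added to overnight-plated D2 PathHunter cells for 90 min at 37 C, with 57 uM final dopamine (EC100) defining full response. Beta-arrestin recruitment detected by chemiluminescent reagent, read after 1 h at ambient temperature.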
D3 ag: D3 receptor agonism confirmed, beta-arrestin readout; shares compounds with D2 ag-1; DiscoveRx D3 beta-arrestin cells, luminescence, 90 min; Potency, µM (titrated, usually from 76.9 µM), for inactives: at the highest dose activation, actives largely listed as activators; 2,300 compounds, 4% hits; AID 720506;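 also: potency is read from the fitted curve at half-maximal effect; 100% = dopamine control response; nearly all actives have a fitted effect of over 70% in size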
Target sequence (P35462 whole entry, looked up): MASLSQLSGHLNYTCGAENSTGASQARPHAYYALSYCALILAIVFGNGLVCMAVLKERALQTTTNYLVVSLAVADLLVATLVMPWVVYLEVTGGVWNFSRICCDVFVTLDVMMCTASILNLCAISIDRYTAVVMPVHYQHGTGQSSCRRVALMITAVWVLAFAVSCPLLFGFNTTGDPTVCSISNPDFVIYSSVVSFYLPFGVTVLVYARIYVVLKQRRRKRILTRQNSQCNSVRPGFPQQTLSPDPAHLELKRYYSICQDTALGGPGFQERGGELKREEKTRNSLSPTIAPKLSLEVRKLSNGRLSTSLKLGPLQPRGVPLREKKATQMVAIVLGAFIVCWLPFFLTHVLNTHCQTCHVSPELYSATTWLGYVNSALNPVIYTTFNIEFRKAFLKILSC
D2 ag-3: activates human D2 dopamine receptor in D3 counterscreen; shares compounds with D2 ag-1; DiscoveRx PathHunter D2 beta-arrestin, luminescence, 90 min; response scale: percent relative to full dopamine signal; Potency, µM (titrated, usually from 76.9 µM), for inactives: at the top dose activation, hits mostly activators; 2,300 compounds, 5.9% hits; AID 720507; also: potency is read from the fitted curve at half-maximal effect; % of control where 0% means no effect; nearly all actives have a fitted effect of over 70% in size
Numbers without * were called inactive; ? = inconclusive; . = no result shown. Unless noted, calls follow the shape of the dose curve; as a rule, active = well fitted activation curve with a large enough effect; inconclusive = small, poorly fitted or top-dose-only effect; inactive = flat fitted curve, though single readings scatter.

SMILES	D2 PAM-1	D2 ag-1	D2 antag	D2 PAM-2	D2 ag-2	D3 ag	D2 ag-3
CCOC(=O)Cc1cc(C)[nH]c1C(=O)OCC	3.2	.	.	-3.4	-4.6	.	.
COc1ccc(NC(=O)CN2CCN(c3ccccc3)CC2)cc1	-23.0	54.1*	50.0*	-8.2	-1.0	9.3%	13.8%
O=C(Nc1ccc(C(=O)NCCCN2CCN(c3ccc(F)cc3)CC2)cc1)C1=CSCCO1	-25.4	68.6*	69.3*	-52.5	10.6	-14.5%	25.1%
CC1CCC(NCCNC(=O)c2ccco2)CC1 (configuration not stated)	-22.0	68.0*	14.2	-15.4	-5.1	-18.3%	-6.6%
Fc1cc(F)cc(Nc2nc(Cl)nc(NC3CCCC3)n2)c1	-5.4	-0.5	-3.7	.	.	-5.6%	0.4%
COc1ccc(N(Cc2cc3ccccc3[nH]c2=O)S(=O)(=O)c2ccc(OC)cc2)cc1	-23.7	-1.7	9.5	-43.8	-2.3	.	.
CCOC(=O)CN(C(=O)CSc1nnc2c(n1)[nH]c1ccccc12)c1ccccc1	-9.4	-0.4	6.6	-37.1	-0.8	.	.
CCOc1ccc2nc(N(CCCN(C)C)C(=O)c3ccc(S(=O)(=O)N4CCCC4)cc3)sc2c1	6.5	1.7	31.5*	-14.9	1.2	-16.7%	-2.4%
Nc1ccc2ncccc2c1N	.	.	.	20.0	1.7	.	.
Cc1cc(C)c(NC(=O)Cn2cnc3c(oc4ccccc43)c2=O)c(C)c1	-8.0	-0.1	15.6	-5.8	4.9	-1.4%	-1.4%
Cc1ccc(O)c(NC(=S)NC(=O)Cc2ccc(Cl)cc2)c1	.	.	.	-6.0	2.2	-7.1%	-1.9%
CCOC(=O)N1CCC(c2cc(=O)n3[nH]cc(C(=O)OC)c3n2)CC1	7.7	-0.4	-20.9	-11.4	-4.2	.	.
CSc1ncccc1C(=O)Nc1ccc(OC(F)(F)F)cc1	-4.0	1.1	-20.6	-1.4	-1.1	.	.
CC(=O)N1CCN(c2ccc(NCc3ccc(C)cc3)cc2)CC1	-16.5	0.1	-5.1	29.9	-1.4	.	.
COc1cc(S(=O)(=O)N2CCCCC2)c(OC)cc1Br	1.9	0.3	-2.9	-1.7	-5.6	.	.
COc1ccc(OC)c(NC(=O)CN2c3cccc4cccc(c34)S2(=O)=O)c1	.	.	.	-11.8	1.0	.	.
COc1ccc(S(=O)(=O)N2CCC(N3CCCCC3)CC2)cc1	-5.1	0.3	-11.4	-17.0	-4.5	.	.
CCc1c(C)nc(SC/C=C/c2ccccc2)[nH]c1=O	8.9	-0.7	16.0	-9.3	3.3	.	.
O=C(CSc1nc2[nH]ncc2c(=O)[nH]1)NCc1ccccc1	9.4	0.8	5.4	-23.3	-3.8	.	.
CCOc1ccc(-n2c(SCc3nc(-c4ccc(C)cc4)no3)nnc2-c2ccncc2)cc1	-20.8	47.4*	10.4	-8.4	-3.6	-8.4%	-0.7%
O=c1[nH]cnc2sc3c(c12)CCN(Cc1ccccc1)C3	-15.2	62.4*	18.1	7.8	?	0.6%	0.5%
O=C(C[n+]1cc(-c2ccccc2)n2c1CCC2)N1c2ccccc2Sc2ccccc21	-29.5	64.1*	36.8*	-24.0	0.1	0.7%	12.3%
Cc1cccc(N2C(S)=C(C#N)C(=O)NC2c2ccco2)c1 (configuration not stated)	6.4	0.4	21.8	-3.4	-0.5	.	.
CCCCNC(=O)C(CC)(ONc1ccccc1C(F)(F)F)c1ccccc1 (configuration not stated)	7.1	0.5	-10.3	-15.8	-3.1	-3.3%	8.8%
C=CCNCCCOc1ccc(C(C)(C)c2ccccc2)cc1	7.7	-0.1	-5.9	-32.7	-5.5	.	.
SMILES	D2 PAM-1	D2 ag-1	D2 antag	D2 PAM-2	D2 ag-2	D3 ag	D2 ag-3
COc1cc(NS(=O)(=O)c2ccc(C)cc2)ccc1-n1cnnn1	-6.2	6.0	8.2	2.4	0.3	.	.
COc1ccccc1NS(=O)(=O)c1cccc(C(=O)NNC(=O)C(C)NC(=O)c2ccco2)c1 (configuration not stated)	.	.	.	-3.7	5.4	.	.
Cc1ccc(C(=O)NCCc2ccc(S(N)(=O)=O)cc2)cc1[N+](=O)[O-]	-22.4	29.4	17.1	-1.4	-4.7	-18.5%	-5.2%
O=C(CCS(=O)(=O)Cc1ccc(Cl)cc1)NCCCN1CCN(c2ccccc2F)CC1	22.7	0.5	1.3	2.8	1.8	.	.
CC(C)C(NC(=O)C12CC3CC(CC(C3)C1)C2)C(=O)NC1=NCCS1 (configuration not stated)	15.3	0.2	-5.9	.	.	.	.
OC(CN1CCN(c2ccccc2)CC1)c1c[nH]c2ccccc12 (configuration not stated)	-24.5	29.9	54.2*	-10.6	-0.6	6.0%	8.5%
CC(C)(C)OC(=O)N1CCC(NC(=O)c2[nH]cnc2C(=O)Nc2ccc(Cl)cc2)CC1	5.7	1.1	1.4	-16.0	-1.2	-1.6%	-2.3%
O=C(COC(=O)c1cc[n+]([O-])cc1)Nc1cccc(Cl)c1Cl	6.2	1.8	-7.0	-6.1	-0.3	.	.
COc1cc2c(cc1OC)C1CC(=O)C(CC(C)C)CN1CC2 (configuration not stated)	-20.3	48.2*	20.9	-29.8	7.0	-9.6%	12.6%
CCCc1ccc(OCC(O)CN2CCN(c3ccccn3)CC2)cc1 (configuration not stated)	-19.7	77.5*	74.2*	-10.8	?	1.26µM*	?
O=C(CN1CCN(C(=O)c2ccco2)CC1)Nc1ccc(Cl)c(S(=O)(=O)N2CCOCC2)c1	-16.0	45.1*	-1.3	7.4	-5.1	?	11.4%
Nc1nonc1-n1nnc(C(=O)N/N=C/c2ccc(Br)cc2)c1-c1ccc2c(c1)OCO2	18.3	12.2	41.3*	2.7	-5.1	3.5%	6.6%
O=C(CN1C(=O)NC2(CCCC2)C1=O)Nc1nc(-c2ccc(F)cc2)cs1	3.5	0.5	12.7	0.7	-2.3	-6.8%	2.7%
Cn1c(=O)oc2cc(S(=O)(=O)N3CCC4(CC3)OCCO4)ccc21	-1.1	1.8	3.6	2.1	0.4	.	.
CC(Cc1cccnc1)NC(=O)c1cc(COc2ccc(F)cc2Cl)on1 (configuration not stated)	9.3	0.7	-6.7	-16.8	-2.5	.	.
COc1cccc(-c2c(C(=O)N/N=C(\C)c3cccs3)nnn2-c2nonc2N)c1	-2.4	37.2*	3.2	-6.2	-1.6	-7.5%	-3.9%
CCC(C)Nc1nc(-c2cccc(OC)c2O)nc2ccccc12 (configuration not stated)	-6.5	5.3	8.8	?	2.0	5.9%	13.2%

Source: PubChem BioAssay (National Center for Advancing Translational Sciences (NCATS))
